Screening data from PubChem.
PTHR1 agonist = agonists of human PTHR1 parathyroid hormone receptor | Q03431 | HEK293 GP2 PTHR1 cells, GloSensor cAMP luminescence, 1 h | Potency, µM (series often up to 115 µM), usual class: activators | 410,000 compounds, 0.075% hits | AID 743266; also: nearly all actives have a fitted effect of over 55% in size
Target sequence (Q03431 whole entry, looked up): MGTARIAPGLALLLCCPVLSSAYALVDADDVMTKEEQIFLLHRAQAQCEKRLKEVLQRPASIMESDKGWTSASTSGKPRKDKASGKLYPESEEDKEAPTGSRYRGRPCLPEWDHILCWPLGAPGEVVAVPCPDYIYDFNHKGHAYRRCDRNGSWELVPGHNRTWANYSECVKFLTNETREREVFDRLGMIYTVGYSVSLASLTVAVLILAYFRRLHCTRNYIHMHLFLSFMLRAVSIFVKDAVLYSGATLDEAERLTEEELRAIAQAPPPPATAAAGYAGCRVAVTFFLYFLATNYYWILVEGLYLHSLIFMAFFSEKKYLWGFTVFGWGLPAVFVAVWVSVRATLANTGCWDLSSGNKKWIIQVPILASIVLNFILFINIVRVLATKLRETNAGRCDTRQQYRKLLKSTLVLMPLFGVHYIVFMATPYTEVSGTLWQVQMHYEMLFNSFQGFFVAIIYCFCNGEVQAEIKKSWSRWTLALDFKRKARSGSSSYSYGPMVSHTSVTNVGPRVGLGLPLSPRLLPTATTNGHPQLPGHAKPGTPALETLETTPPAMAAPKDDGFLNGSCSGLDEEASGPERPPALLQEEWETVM
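HEK-293-derived GP2 cells expressing PTHR1 and a GloSensor cAMP reporter, 3,000/well, plated overnight, given luciferin plus IBMX (each 0.5 mM as added) for 1 h at 37 °C, then compound for 1 h at 37 °C. Luminescence was read after 15 min at room temperature.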
EPAC1 antagonist = EPAC1 (human) antagonism | EPAC1 GEF assay, Rap1b-BODIPY-GDP exchange fluorescence | Potency, µM (top dose mostly 115 µM), actives largely listed as inhibitors | 360,000 compounds, 0.14% hits | AID 720709; also: nearly all actives have a fitted effect of over 50% in size
EPAC2 agonist = EPAC2 (human) agonism | Q8WZA2 | EPAC2 activation, biochemical qHTS; response scale: 100% = 6.5 mM cAMP response | Potency, µM (highest dose often 154 µM), most hits filed as activators | 360,000 compounds, 0.079% hits | AID 720711; also: nearly all actives have a fitted effect of over 50% in size
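Guanine nucleotide exchange by EPAC2 is measured as reduced fluorescence of BODIPY-GDP once it is released from 250 nM Rap1B. Plates are read kinetically for 30 min at room temperature; results are scaled to 6.5 mM cAMP.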
EPAC1 agonist = EPAC1 (human) agonism. O95398. EPAC1 agonist qHTS, biochemical assay; response scale: 100% = response to 6.5 mM cAMP. Potency, µM (series often up to 154 µM), actives largely listed as activators. 360,000 compounds, 0.073% hits. AID 720707; also: nearly all actives have a fitted effect of over 60% in size
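Fluorescent GDP-exchange assay: 100 nM EPAC1 with 250 nM Rap1B preloaded with BODIPY-GDP and 50 uM GDP; compounds tested as concentration series, 5 min at room temperature, then read every 5 min for 30 min (ex 480/em 540 nm); normalized to 6.5 mM cAMP.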
TSHR antag = blocks TSH signaling through the human TSH receptor; activity change, negative = inhibition, % at 11.5 µM; 330,000 compounds, 0.2% hits; TSHR-expressing cells, TSH-stimulated cAMP HTRF, 2 h; stronger effect = lower value; P16473;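 active = activity change below a set negative limit, meaning inhibition stronger than a set level, cut at about -70% in these data; inconclusive = activity change between two set negative limits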
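Read-out is FRET at 665 nm (cryptate excitation 337 nm) from a cryptate-tagged anti-cAMP antibody, competed by cell cAMP against cAMP-d2. Compounds are tested on freshly harvested TSHR cells challenged with 4nM TSH (EC80) for 2 hours at 37 deg C.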
EPAC2 antag = EPAC2 (human) antagonism; AID 720708; EPAC2 GEF exchange of Rap1B-BODIPY-GDP, fluorescence; Potency, µM (highest dose often 114 µM), hits mostly inhibitors; Q8WZA2; 360,000 compounds, 0.18% hits; also: nearly all actives have a fitted effect of over 45% in size
Numbers stand for hits. Compounds with a hit are over-represented: about 0.5% of the library has one in this group of screens. Unless noted, calls follow the shape of the dose curve; as a rule, active = well fitted curve in the direction sought with a large enough effect; inconclusive = small, poorly fitted or top-dose-only effect, or another doubt; inactive = no such curve, though single readings can be large; an effect the other way counts as inactive or inconclusive.

What do the screens show for `N#CC(C#N)=C1C=CC=CN1/C(=C\c1ccco1)C(=O)c1ccc(Br)cc1`?
PTHR1 agonist: inactive; EPAC1 antagonist: inactive; EPAC2 agonist: inactive; EPAC1 agonist: inactive; TSHR antag: -91; EPAC2 antag: inactive

How did O=C(/C=C/c1ccc([N+](=O)[O-])cc1)Nc1cccc(C(=O)Nc2ccccc2C(=O)O)c1 do in these assays?
PTHR1 agonist: inactive; EPAC1 antagonist: 28.2µM; EPAC2 agonist: inactive; EPAC1 agonist: inactive; TSHR antag: inactive; EPAC2 antag: inactive

How did O=C(CSc1ccccn1)Nc1cccc2ccccc12 do in these assays?
PTHR1 agonist: inactive; EPAC1 antagonist: inactive; EPAC2 agonist: inactive; EPAC1 agonist: inactive; TSHR antag: -115.7; EPAC2 antag: inactive

Results for CCCSc1nsc(NC(=O)C(c2ccccc2)c2ccccc2)n1 ?
PTHR1 agonist: inactive; EPAC1 antagonist: inactive; EPAC2 agonist: inactive; EPAC1 agonist: inactive; TSHR antag: -80.0; EPAC2 antag: inactive

What do the screens show for `CCN(CC)c1ccc(/C=C(\C#N)C(N)=O)cc1`?
PTHR1 agonist: inactive; EPAC1 antagonist: inactive; EPAC2 agonist: inactive; EPAC1 agonist: inactive; TSHR antag: inactive; EPAC2 antag: inactive

What do the screens show for `O=C(Cn1ncc(Cl)c(Cl)c1=O)N1CCN(S(=O)(=O)c2ccc3ccccc3c2)CC1`?
PTHR1 agonist: inactive; EPAC1 antagonist: inactive; EPAC2 agonist: inactive; EPAC1 agonist: inactive; TSHR antag: -78.9; EPAC2 antag: inactive

What do the screens show for `COc1ccc(OCCC(=O)OCC(=O)Nc2ccc(S(=O)(=O)N3CCOCC3)cc2)cc1`?
PTHR1 agonist: inactive; EPAC1 antagonist: inconclusive; EPAC2 agonist: inactive; EPAC1 agonist: inactive; TSHR antag: inactive; EPAC2 antag: inactive

Results for Clc1ccc(CON/C=N/c2ncnc3sccc23)cc1 ?
PTHR1 agonist: inactive; EPAC1 antagonist: inactive; EPAC2 agonist: 7.94µM; EPAC1 agonist: inactive; TSHR antag: inactive; EPAC2 antag: inactive

Results for COc1cccc(CNC(=O)CCn2nc(C)c3c(C)n(-c4ccccc4)nc3c2=O)c1 ?
PTHR1 agonist: inactive

How did O=C1CSC(c2ccccn2)N1c1ccc(Cl)c(Cl)c1 (stereo not drawn) do in these assays?
PTHR1 agonist: inactive; EPAC1 antagonist: inactive; EPAC2 agonist: inactive; EPAC1 agonist: inactive; TSHR antag: inactive; EPAC2 antag: inactive

How did Cc1cc(C)n2nc(SCC(=O)NC3(C#N)CCCCC3)nc2n1 do in these assays?
PTHR1 agonist: inactive; EPAC1 antagonist: inactive; EPAC2 agonist: inactive; EPAC1 agonist: inactive; EPAC2 antag: inactive

What do the screens show for `COc1cc(/C=C2/CC/C(=C/c3ccc(O)c(OC)c3)C2=O)ccc1O`?
PTHR1 agonist: inactive; EPAC1 antagonist: inactive; EPAC2 agonist: inactive; EPAC1 agonist: inactive; TSHR antag: inactive; EPAC2 antag: inactive

What do the screens show for `O=C(c1ccco1)N(CCC(c1ccccc1)c1ccco1)Cc1ccccc1` (stereo not drawn)?
PTHR1 agonist: inactive; EPAC1 antagonist: 89.1µM; EPAC2 agonist: inactive; EPAC1 agonist: inactive; TSHR antag: inactive; EPAC2 antag: inconclusive

How did O=C(CCCN1C(=O)/C(=C/c2cccs2)SC1=S)Nc1ccccn1 do in these assays?
PTHR1 agonist: inactive; EPAC1 antagonist: inactive; EPAC2 agonist: inactive; EPAC1 agonist: inactive; TSHR antag: inactive; EPAC2 antag: inactive

What do the screens show for `CN(C)c1ccc(C(=O)c2ccc(O)cc2O)cc1`?
PTHR1 agonist: inactive; EPAC1 antagonist: inactive; EPAC2 agonist: inactive; EPAC1 agonist: inactive; TSHR antag: inactive; EPAC2 antag: inactive

What do the screens show for `O=C(NN=Cc1c(O)ccc2ccccc12)c1ccc2c(c1)OCO2`?
PTHR1 agonist: inactive; EPAC1 antagonist: inactive; EPAC2 agonist: inactive; EPAC1 agonist: inactive; TSHR antag: inactive; EPAC2 antag: inactive

How did COc1cc(Cn2c3ccc(NC(=O)CCc4ccc(O)cc4)cc3c(=O)n2C)ccc1F do in these assays?
PTHR1 agonist: inactive; EPAC1 antagonist: inactive; EPAC2 agonist: inactive; EPAC1 agonist: inactive; EPAC2 antag: inactive

How did N#C/C(C(=O)N1CCCCC1)=C1\Nc2ccccc2S1 do in these assays?
PTHR1 agonist: inactive; EPAC1 antagonist: inactive; EPAC2 agonist: inactive; EPAC1 agonist: inactive; TSHR antag: inactive; EPAC2 antag: inactive

Results for COc1cc([N+](=O)[O-])ccc1-c1ccc(/C=N\n2cnnc2)o1 ?
PTHR1 agonist: inactive; EPAC1 antagonist: inactive; EPAC2 agonist: inactive; EPAC1 agonist: inactive; TSHR antag: inactive; EPAC2 antag: inactive

How did CCc1nnc(NS(=O)(=O)c2ccc(NC(=S)NC(=O)/C=C/c3ccccc3)cc2)s1 do in these assays?
PTHR1 agonist: inactive; EPAC1 antagonist: inconclusive; EPAC2 agonist: inactive; EPAC1 agonist: inactive; TSHR antag: inactive; EPAC2 antag: inactive

Results for CC(C)(C)c1ccc(OCCC(=O)OCC(=O)Nc2ccc(N3CCOCC3)cc2)cc1 ?
PTHR1 agonist: inactive; EPAC1 antagonist: inactive; EPAC2 agonist: inactive; EPAC1 agonist: 70.8µM; TSHR antag: inactive; EPAC2 antag: inactive

What do the screens show for `COc1cccc(NC(=S)N2CCCN(Cc3ccc(F)cc3)C2)c1`?
PTHR1 agonist: inactive; EPAC1 antagonist: inactive; EPAC2 agonist: inactive; EPAC1 agonist: inactive; TSHR antag: -104.4; EPAC2 antag: inactive

How did CC1(c2ccc3ccccc3c2)NC(=O)N(CC(=O)N2CCN(Cc3ccc(C#N)cc3)CC2)C1=O (stereo not drawn) do in these assays?
PTHR1 agonist: inactive; EPAC1 antagonist: inconclusive; EPAC2 agonist: inactive; EPAC1 agonist: inactive; TSHR antag: inactive; EPAC2 antag: inactive

What do the screens show for `CN(C)c1ccc(Cc2cc3c(O)ccc(O)c3cc(Cc3ccc(N(C)C)cc3)c2=O)cc1`?
PTHR1 agonist: inactive; EPAC1 antagonist: 50.1µM; EPAC2 agonist: inactive; EPAC1 agonist: inactive; EPAC2 antag: inactive

What do the screens show for `CCN(CC)C(=O)CSc1nnc(-c2cccs2)n1Cc1ccco1`?
PTHR1 agonist: inactive; EPAC1 antagonist: inactive; EPAC2 agonist: 10µM; EPAC1 agonist: inactive; TSHR antag: inactive; EPAC2 antag: inactive

What do the screens show for `CC(=O)N1c2ccccc2C(C)(c2ccccc2)CC1(C)C` (stereo not drawn)?
PTHR1 agonist: inactive; EPAC1 antagonist: inactive; EPAC2 agonist: inactive; EPAC1 agonist: inactive; TSHR antag: -77.9; EPAC2 antag: inactive

How did O=C(N/N=C/c1cccnc1)c1cc(-c2ccc(Br)cc2)nc2ccccc12 do in these assays?
PTHR1 agonist: inactive; EPAC1 antagonist: inactive; EPAC2 agonist: inactive; EPAC1 agonist: inactive; TSHR antag: inactive; EPAC2 antag: inactive

Results for CCCN1CCc2c(sc(NC(=O)c3ccc(S(=O)(=O)N(C)c4ccccc4)cc3)c2C(=O)NC)C1 ?
PTHR1 agonist: inactive; EPAC1 antagonist: inactive; EPAC2 agonist: inactive; EPAC1 agonist: inactive; TSHR antag: inactive; EPAC2 antag: inactive

How did CC(Oc1ccccc1)C(=O)Nc1nnc2n1CCS2 (stereo not drawn) do in these assays?
PTHR1 agonist: 32µM
